PubChem BioAssay (EPA / NIEHS)
Results filed as inconclusive are left out. The source made the active and inactive calls. How the source made its calls: active means hit-call score of the fitted dose curve at least 0.9, where 1 is the maximum; inconclusive means response in the unintended direction; inactive means score below 0.9.

Biological target: Steroid hormone receptor ERR1 (Homo sapiens) (UniProt P11474)
Assay: ATG_ERRa_TRANS: Attagene TRANS-FACTORIAL HepG2 Assay for human Estrogen-Related Receptor alpha (ERRa) (AID 2282971)
Details: HepG2 Attagene TRANS reporter, ERRa transactivation
Method: ATG_TRANS is a cell-based, multiplexed-readout assay that uses HepG2, a human liver cell line, with measurements taken at 24 hours after chemical dosing in a 24-well plate.ATG_ERRa_TRANS is one of 30 assay component(s) measured or calculated from the ATG_TRANS assay. It is designed to make measurements of mRNA induction, a form of inducible reporter, as detected with fluorescence intensity signals by Reverse transcription polymerase chain reaction (RT-PCR) and Capillary electrophoresis technology.Data from the assay component ATG_ERRa_TRANS was analyzed into 1 assay endpoint. This assay endpoint, ATG_ERRa_TRANS, was analyzed in the positive analysis fitting direction relative to DMSO as the negative control and baseline of activity. Using a type of inducible reporter, measures of mRNA for gain-of-signal activity can be used to understand the reporter gene at the transcription factor-level as they relate to the gene ESRRA. Furthermore, this assay endpoint can be referred to as a primary readout, because this assay has produced multiple assay endpoints where this one serves a reporter gene function. To generalize the intended target to other relatable targets, this assay endpoint is annotated to the nuclear receptor intended target family, where the subfamily is steroidal.
Human liver HepG2 cells are transiently transfected with multiple reporter transcription units (MRTUs) in 6-well plates using FuGene 6 reagent (Roche; 3 ml FuGene/1 mg DNA). The MRTU constructs are regulated by a cis-regulating element (promoter). […] A major difference between the CIS and TRANS system is that in CIS activities of endogenous TFs are measured, whereas the TRANS assay evaluates changes in activities of exogenous, chimeric NR-Gal4 proteins. […] At the end of 24 hour incubation, total RNA was isolated using TriZol reagent (Invitrogen). The isolated RNA is then reverse-transcribed using oligo(dT) primer and Mo-MLV reverse transcriptase (Invitrogen) with DNAse I (Ambion) treatment for 30 min. The one-tenth of the produced cDNA was amplified by PCR using Taq DNA polymerase (Invitrogen) and two reporter sequence-specific primers. The PCR products were fluorescently labeled by primer extension with 6-arboxyfluorescein (6-FAM) 5'-labeled reporter sequence-specific primer (2 min at 95 C, 20 s at 68 C and 10 min at 72 C) and these products were digested with 5U of HpaI (New England Biolabs) for 2h at 37 C. The fragments were purified using Qiaquick PCR columns (Qiagen), analyzed on an ABI 3130xL genetic analyzer (Applied Biosystems) with peak positions identified by using a set of X-rhodamine (ROX)-labeled MapMarker1000 molecular weight standards (BioVentures). The raw capillary electrophoresis data was processed using Attagraph software (Attagene).

Steroid hormone receptor ERR1 (Homo sapiens), sequence (P11474 whole entry, looked up): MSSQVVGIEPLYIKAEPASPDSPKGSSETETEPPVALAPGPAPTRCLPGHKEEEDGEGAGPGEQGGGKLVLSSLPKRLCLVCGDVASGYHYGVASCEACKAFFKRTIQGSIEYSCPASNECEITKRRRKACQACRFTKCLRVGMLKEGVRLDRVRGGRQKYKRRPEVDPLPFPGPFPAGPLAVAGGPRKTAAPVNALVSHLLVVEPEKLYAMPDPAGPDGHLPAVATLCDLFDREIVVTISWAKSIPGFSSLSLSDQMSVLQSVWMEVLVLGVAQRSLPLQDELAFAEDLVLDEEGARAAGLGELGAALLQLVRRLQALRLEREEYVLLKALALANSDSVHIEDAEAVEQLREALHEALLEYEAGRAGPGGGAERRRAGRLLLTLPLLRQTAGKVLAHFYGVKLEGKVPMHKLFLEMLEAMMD

outcome, inactive:
O=c1cc[nH]c(=S)[nH]1
CC(=O)OCc1ccco1
CCCCCCCCCCc1ccccc1
CCN(CCO)c1cccc(C)c1
OCCc1ccncc1
O=C1CCCC1
COC(=O)c1ccc2cc(C(=O)OC)ccc2c1
CCC(Cc1ccccc1)(C(=O)c1ccc(N2CCOCC2)cc1)N(C)C (stereo not given)
Cc1cccc(OCCOc2cccc(C)c2)c1
O=C(Nc1ccccc1)c1ccccc1O
CC(C)C1=CC2=CC[C@@H]3[C@](C)(CCC[C@@]3(C)C(=O)O)[C@H]2CC1
CC(C)(C)C(=O)C=Cc1ccc(Cl)cc1
O=C(O)CCCC[C@@H]1SC[C@@H]2NC(=O)N[C@@H]21
Nc1cccc(C(F)(F)F)c1
Cc1cc(=O)n(-c2ccccc2)n1C
CCCCCCCCCCCCCCCC[N+](C)(C)CC
CCCCCCCOC(=O)CCC
OC1CCCC1
CCCCCCCCCCCSCC(=O)O
Cc1cc(C)c(C)c(O)c1
Cc1c(C)c([N+](=O)[O-])c(C(C)(C)C)c([N+](=O)[O-])c1C
COc1cc(NC(=O)CC(C)=O)c(OC)cc1Cl
CCC(C)(C)C1CCCCC1OC(C)=O (stereo not given)
O=C1c2cccc(O)c2C(=O)c2c(O)cc(CO)cc21
O=[N+]([O-])C1(Br)COCOC1
c1ccc2c(c1)ccc1ncccc12
CCCCC/C=C\CCC=O
C1CN(SSN2CCOCC2)CCO1
Cc1cc(C)c(C)c(C)c1
O=C1CCCCCCCCCCCCCCCO1
COC(=O)c1ccccc1OC
CC(C)(C)C(=O)CCc1ccc(Cl)cc1
C=C(C)[C@@H]1CCC2=CCC[C@@H](C)[C@]2(C)C1
CC/C=C\CCOC(=O)CCCCC
O=C1CC2CC1C1CCCC21 (stereo not given)
CCCCC(CC)COC(=O)c1ccccc1O (stereo not given)
O=C(Nc1ccccc1SSc1ccccc1NC(=O)c1ccccc1)c1ccccc1
COc1ccc(C(Cl)=C(c2ccc(OC)cc2)c2ccc(OC)cc2)cc1
C[C@]12C=CC(=O)C=C1CC[C@@H]1[C@@H]2[C@@H](O)C[C@@]2(C)[C@H]1CC[C@]2(O)C(=O)CO
NC(=O)N=NC(N)=O
